# Activity calls are given as the source filed them. Unless noted, the rule behind the calls is not given here.
# Legend:
# [1] = A549 cell viability effects, profiling panel, calcein-AM fluorescence, 48 h, basal (AID 1162); details: higher = more signal; note: test concentration not given here
# [2] = adipocyte viability effects, profiling panel, cell-based, 3T3-L1 adipocytes, calcein-AM fluorescence, 48 h, basal (AID 1163); details: 3T3-L1 adipocytes viability, higher = more signal; note: test concentration not given here
# [3] = HepG2 cell viability effects, profiling panel, calcein-AM fluorescence, 48 h, basal (AID 1164); details: higher = more signal; note: test concentration not given here
# [4] = MM1S cell viability effects, profiling panel, calcein-AM fluorescence, 48 h, basal (AID 1165); details: higher = more signal;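 note: viability of MM1S multiple myeloma cells under basal unstimulated conditions; test concentration not given here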
# [5] = basal RPMI8226 viability, no added stimulus, profiling panel, cell-based, calcein-AM fluorescence, 48 h, PK04 Diversity Set (AID 1166); details: RPMI8226 myeloma viability, higher = more signal;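 note: cells grown under basal conditions without added stimulus; test concentration not given here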
# [6] = basal HepG2 mitochondrial membrane potential changes, profiling panel, cell-based, JC-1 fluorescence, 24 h, 100 nL compound (AID 1167); details: higher = more signal; note: test concentration not given here
# [7] = basal 3T3-L1 adipocyte mitochondrial potential changes, profiling panel, cell-based, JC-1 fluorescence, 3T3-L1 adipocytes, 24 h, 100 nL compound (AID 1168); details: JC-1 mitochondrial fluorescence, higher = more signal, called active from +8 up or from −8 down; note: test concentration not given here
# [8] = basal RPMI8226 mitochondrial membrane potential changes, profiling panel, cell-based, JC-1 fluorescence, 24 h, 100 nL compound (AID 1169); details: RPMI8226 myeloma, JC-1 mitochondrial potential fluorescence, higher = more signal; note: test concentration not given here
# [9] = basal MM1S mitochondrial membrane potential changes, profiling panel, cell-based, JC-1 fluorescence, 24 h, 100 nL compound (AID 1170); details: higher = more signal; note: test concentration not given here
# [10] = A549 lung cancer cell viability effects, profiling panel, resazurin fluorescence, 24 h, PK04 Diversity Set (AID 1171); details: higher = more signal, called active from +8 up or from −8 down; note: test concentration not given here
# [11] = HepG2 liver cancer cell viability effects, profiling panel, resazurin fluorescence, 24 h, PK04 Diversity Set (AID 1172); details: higher = more signal; note: test concentration not given here
# [12] = basal S. cerevisiae growth modulation, no modifier, primary screen, OD600, strain BY4716, 24 h, basal condition (AID 1173); details: OD600, 24 h, higher = more signal, called active from +8 up or from −8 down
# [13] = MM1S myeloma cell viability, profiling panel, resazurin fluorescence, basal, 24 h, PK04 Diversity Set (AID 1174); details: higher = more signal, called active from +8 up or from −8 down;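 note: MM1S multiple myeloma cell line; test concentration not given here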
# [14] = molecular target: Dihydroorotate dehydrogenase (quinone), mitochondrial (Plasmodium falciparum (isolate 3D7)) (UniProt Q08210); assay: PfDHODH enzyme inhibitors, primary screen, biochemical, C-terminal His tag, absorbance 600 nm (AID 1175); details: DCIP absorbance 600 nm, higher = more signal, called active from +8 up or from −8 down;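 note: recombinant parasite enzyme with a five histidine tag at its C terminus; test concentration not given here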
# Dihydroorotate dehydrogenase (quinone), mitochondrial (Plasmodium falciparum (isolate 3D7)), sequence (Q08210 whole entry, looked up): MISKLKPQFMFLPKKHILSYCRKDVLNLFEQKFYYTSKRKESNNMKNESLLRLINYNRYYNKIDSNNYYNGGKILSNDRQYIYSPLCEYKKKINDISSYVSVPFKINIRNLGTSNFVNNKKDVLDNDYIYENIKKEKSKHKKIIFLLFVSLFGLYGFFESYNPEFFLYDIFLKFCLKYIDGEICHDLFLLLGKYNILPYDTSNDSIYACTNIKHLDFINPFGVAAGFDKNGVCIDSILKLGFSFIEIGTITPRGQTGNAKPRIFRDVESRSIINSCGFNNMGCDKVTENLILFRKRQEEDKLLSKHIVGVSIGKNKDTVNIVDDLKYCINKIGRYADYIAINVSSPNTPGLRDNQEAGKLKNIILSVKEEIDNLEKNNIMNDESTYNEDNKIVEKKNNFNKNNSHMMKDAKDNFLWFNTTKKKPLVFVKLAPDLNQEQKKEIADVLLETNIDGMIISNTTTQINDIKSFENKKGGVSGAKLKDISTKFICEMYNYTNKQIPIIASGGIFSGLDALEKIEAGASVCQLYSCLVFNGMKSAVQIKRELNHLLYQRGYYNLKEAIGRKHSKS
# [15] = P. aeruginosa biofilm formation inhibitors, primary screen, strain PAO1, LB-PBS medium, absorbance 600 nm (AID 1176); note: test concentration not given here; details: P. aeruginosa PAO1 growth/biofilm, A600, 12 h; higher = more signal
# [16] = S. cerevisiae RM11-1a growth modifiers, primary screen, strain RM11-1a, OD600, basal, 24 h (AID 1177); details: OD600, 24 h, higher = more signal, called active from +8 up or from −8 down;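 note: cultures grown under basal conditions with no added stressor; test concentration not given here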
# [17] = E. coli acrAB mutant growth effects, primary screen, E. coli filamentation inducers, strain DRC39, OD650, 24 h (AID 1178); details: higher = more signal, called active from +8 up or from −8 down;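 note: growth measured as culture turbidity by optical density at 650 nm; test concentration not given here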
# [18] = E. coli acrAB mutant growth effects, primary screen, E. coli filamentation inducers, strain DRC39, OD650, 48 h (AID 1179);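 note: screen aims at cell division blockers that make cells filament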; details: E. coli DRC39 delta-acrAB growth, higher = more signal, called active from +8 up or from −8 down
# [19] = RPMI8226 myeloma cell viability, profiling panel, resazurin fluorescence, basal, 24 h, PK04 Diversity Set (AID 1180); details: higher = more signal;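 note: RPMI8826 multiple myeloma cell line at 5000 cells per well; test concentration not given here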
# [20] = molecular target: E3 ubiquitin-protein ligase XIAP (Homo sapiens) (UniProt P98170); assay: XIAP binders, primary screen, biophysical, small-molecule microarray, fluorescence 635 nm (AID 1181); details: small-molecule microarray binding, higher = more signal;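 note: score merges 667 nm emission and signal to noise over triplicate slides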
# E3 ubiquitin-protein ligase XIAP (Homo sapiens), sequence (P98170 whole entry, looked up): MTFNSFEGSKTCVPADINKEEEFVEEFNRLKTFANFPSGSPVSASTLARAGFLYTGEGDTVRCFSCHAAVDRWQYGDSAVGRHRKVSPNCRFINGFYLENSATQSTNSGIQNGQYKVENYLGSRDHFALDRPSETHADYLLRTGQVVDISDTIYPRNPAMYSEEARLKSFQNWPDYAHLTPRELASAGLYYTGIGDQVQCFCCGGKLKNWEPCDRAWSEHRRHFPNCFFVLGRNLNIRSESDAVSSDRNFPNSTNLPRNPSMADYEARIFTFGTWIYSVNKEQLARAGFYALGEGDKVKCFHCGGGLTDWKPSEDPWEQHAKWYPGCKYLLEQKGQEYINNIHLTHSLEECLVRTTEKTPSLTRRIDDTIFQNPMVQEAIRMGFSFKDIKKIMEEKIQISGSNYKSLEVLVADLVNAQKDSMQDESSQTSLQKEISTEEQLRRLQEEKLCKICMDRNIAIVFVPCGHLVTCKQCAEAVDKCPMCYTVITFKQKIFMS
Compound,z-score [1],z-score [2],z-score [3],z-score [4],z-score [5],z-score [6],z-score [7],z-score [8],z-score [9],z-score [10],z-score [11],z-score [12],z-score [13],composite z-score [14],z-score [15],z-score [16],z-score [17],z-score [18],z-score [19],composite z-score [20]
O=C1O[C@H](c2ccccc2)[C@H](c2ccccc2)N2[C@H]1[C@@H](C(=O)Nc1nc3ccccc3s1)[C@]1(C(=O)Nc3ccc(C#CCCO)cc31)[C@H]2c1ccc(O)cc1,0.695,0.215,-0.257,-2.26,-3.96,-3.86,-0.525 (inactive),-1.25,-1.48,0.679 (inactive),0.506,0.14 (inactive),0.157 (inactive),-0.253 (inactive),1.04 (inactive),0.604 (inactive),0.266 (inactive),0.145 (inactive),-2.4,1.01
O=C1O[C@@H](c2ccccc2)[C@@H](c2ccccc2)N2[C@@H](c3ccc(OCCO)cc3)[C@]3(C(=O)Nc4ccccc43)[C@@H](C(=O)O)[C@H]12,-0.644,0.624,-0.888,0.243,-0.146,-1.36,-0.174 (inactive),-0.0788,-1.13,0.225 (inactive),-0.273,-0.624 (inactive),0.432 (inactive),-1.09 (inactive),0.449 (inactive),-0.66 (inactive),0.468 (inactive),-0.513 (inactive),0.441,-0.0339
COC(=O)C(CC#Cc1ccc2c(c1)[C@]1(C(=O)N2)[C@H](c2ccccc2OCCO)N2[C@H](c3ccccc3)[C@H](c3ccccc3)OC(=O)[C@H]2[C@@H]1C(=O)NC[C@H](O)c1ccccc1)C(=O)OC,1.24,-0.625,0.876,-3.38,-4.55,-1.12,1.01 (inactive),-1.11,-2.27,0.107 (inactive),-0.248,1.61 (inactive),-6.75 (inactive),-4.58 (inactive),2.09 (inactive),2.22 (inactive),0.405 (inactive),0.615 (inactive),-6.97,0.279
COc1cc2c(cc1O)C(C)N(Cc1ccc([N+](=O)[O-])o1)CC2 (stereo not given),0.687,0.831,-0.963,-1.21,-0.867,-2.09,-0.741 (inactive),0.105,-0.208,-0.0799 (inactive),-0.11,-0.942 (inactive),-0.653 (inactive),-0.749 (inactive),-0.103 (inactive),-0.74 (inactive),-1.04 (inactive),-0.679 (inactive),-0.396,-0.127
COCCCNC(=O)[C@]1(CCS(=O)(=O)c2ccccc2)N=C(c2ccc(OCCCO)cc2)O[C@@H]1c1ccccc1N=[N+]=[N-],0.76,0.108,0.683,-1.41,-0.311,-0.0945,-0.594 (inactive),-0.986,-0.754,0.265 (inactive),0.129,0.0817 (inactive),-0.458 (inactive),0.887 (inactive),0.413 (inactive),0.771 (inactive),0.357 (inactive),0.0059 (inactive),-0.998,-0.199
C[C@]1(C(=O)NC2CC2)c2ccccc2C(=O)N(Cc2ccccc2)[C@H]1c1ccc(CO)cc1,0.395,1.51,-0.577,0.855,-0.655,1.66,0.195 (inactive),-0.0462,0.263,0.54 (inactive),-0.0738,-0.886 (inactive),1.62 (inactive),-0.806 (inactive),0.553 (inactive),-1.02 (inactive),0.809 (inactive),0.653 (inactive),1.08,-0.234
COCC1=C2[C@@H](CCc3ccccc3)OB(O)C[C@@H]2[C@@H]2C(=O)C=CC(=O)[C@@H]2C1,0.144,-0.147,-0.165,-3.4,-3.63,-3.14,-2.12 (inactive),-0.654,-2.55,-0.648 (inactive),-1.15,-5.61 (inactive),-0.997 (inactive),-4.14 (inactive),0.106 (inactive),-0.143 (inactive),-0.244 (inactive),0.0271 (inactive),-0.878,0.906
CN1C(=O)C2C=CC(C(O)C#Cc3ccccc3)N(Nc3ccccc3)C2C1=O (stereo not given),-1.12,-0.341,-0.255,-1.05,-0.398,-1.36,0.39 (inactive),-1,-1,0.699 (inactive),-0.264,-1.36 (inactive),-1.06 (inactive),0.164 (inactive),-0.103 (inactive),1.39 (inactive),-0.0835 (inactive),-1.05 (inactive),-0.633,0.394
CCOC(=O)C1=CC[C@@H](c2cccc(Cl)c2)N(S(=O)(=O)c2ccc(C)cc2)C1,-0.236,0.472,0.46,-1.14,-0.789,0.584,1.34 (inactive),-0.043,-0.51,-0.617 (inactive),-0.36,0.255 (inactive),-0.347 (inactive),-1.54 (inactive),-0.405 (inactive),-0.188 (inactive),0.242 (inactive),1.2 (inactive),-0.277,-0.149

# From PubChem BioAssay
